Source: PMC5540273 (PLoS ONE, 2017)

Columns and labels:
[1] = test system: MYLK4
[2] = test system: MYLK
[3] = test system: MYO3A
[4] = test system: NEK10
[5] = test system: NEK5
[6] = test system: NEK7
[7] = test system: NEK9
[8] = test system: T1, NIM1
T1 construct: gene MGC42105

[9] = test system: NLK
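Also: kd values determined as follow-up on hits from a single-replicate KINOMEscan panel screen.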

Cc1c(Cn2c(C)nn3c(=O)cc(N4CCO[C@H](C)C4)nc23)cccc1C(F)(F)F [GSK2373690]
Kd [1]: > 10 µM

Cc1ccc(-c2ccc3c(ccc4sc5c(c43)NC[C@@H](C)N=C5N(C)C)n2)cn1
Kd [1]: > 10 µM

COc1ccc(-c2cc3c(C)nc(N)nc3n([C@H]3CC[C@H](O)CC3)c2=O)cn1
Kd [2]: > 10 µM

COC(=O)c1c(-c2ccccc2)c2cc(Br)ccc2c(=O)n1Cc1ccc(NC(=O)CCC(=O)O)cc1
Kd [3]: > 10 µM

CCc1ccc(-c2ccc3c(c2)-c2nn(C)cc2S(=O)(=O)N3C)cc1
Kd [3]: > 10 µM

CCCC(=O)Nc1n[nH]c2ncc(-c3cccc4ccccc34)cc12 [SB-642057]
Kd [4]: > 10 µM

COc1cc(Nc2nccc(N3CCC(NC(=O)C4COc5ccccc5O4)C3)n2)cc(OC)c1OC (centres unmarked) [GSK1379761]
Kd [5]: 370 nM

COc1cc(Nc2nccc(N3CCC(NC(=O)C(C)c4ccc(Cl)cc4)C3)n2)cc(OC)c1OC (centres unmarked) [GSK1379757]
Kd [5]: 740 nM

COc1cc2nccc(Nc3ccc(OCc4ccc(NC(C)=O)cc4)cc3)c2cc1OC.Cl [GW440135]
Kd [6]: > 10 µM | Kd [7]: > 10 µM

O=C1NC(=O)C(c2ccccc2)=C1Nc1cccc(O)c1 [SB-390534]
Kd [8]: > 10 µM

COc1cc(Nc2ccnc3ccc(C(F)(F)F)cc23)cc(OC)c1OC [GW577382]
Kd [8]: > 10 µM

OCCCNc1nccc(-c2c(-c3cccc(C(F)(F)F)c3)nn3cc(C(F)(F)F)ccc23)n1 [GW630813]
Kd [9]: 230 nM

CCc1nc(-c2cccc(C)c2)c(-c2ccncc2)s1
Kd [9]: 180 nM
